# Results filed as inconclusive are left out. Where a call stands in place of a potency, no number is given. Calls of active or inactive are those of the source. Calls come from the whole dose curve; as a rule, active = well fitted cell-killing curve with a large enough effect; inconclusive = small, poorly fitted or top-dose-only effect, or effect the other way; inactive = no such curve, though single readings can be large or run the other way.
# System: SW626
# Assay: Confirmatory qHTS for gynecologic anti-cancer compounds from libraries of approved drugs and bioactive compounds; note: nearly all actives have a fitted effect of over 55% in size
# Settings: gynecologic cancer cell panel viability, ATPlite luminescence, 48 h; series mostly up to 57.6 µM
# Procedure, shortened: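 Viability is measured as ATP-dependent luciferase light using ATPlite, read 15 min after reagent addition at room temperature. Compounds, in DMSO, span 57.5 uM down to 0.977 nM over 11 threefold steps for 48 h.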
# Potency is the fitted concentration of half-maximal effect.
row,Structure (SMILES),Potency
1,O=C(O)Cc1ccccc1,inactive
2,C=C(C)[C@H]1Cc2c(ccc3c2O[C@@H]2COc4cc(OC)c(OC)cc4[C@@H]2C3=O)O1,inactive
3,CCOc1ccccc1-n1c(C(C)N2CCN(C(=O)COc3ccc(Cl)cc3)CC2)nc2ccccc2c1=O (configuration not stated),4.85 µM (active)
4,C[C@H]1CCC/C=C/C2C[C@H](O)C[C@H]2[C@H](O)/C=C/C(=O)O1 (some centres not stated),0.172 µM (active)
5,C[C@]12CC[C@H]3[C@@H](CCC4=CC(=O)CC[C@@H]43)[C@@H]1CC[C@@H]2OC(=O)CCc1ccccc1,inactive
6,CCNC(=O)C[C@@H]1N=C(c2ccc(Cl)cc2)c2cc(OC)ccc2-n2c(C)nnc21,inactive
7,CCN1CCN(C(=O)Cc2ccc(Nc3ncc(F)c(Nc4ccc(C(=O)Nc5ccccc5Cl)cc4)n3)cc2)CC1,inactive
